Screen size: about 5,500 compounds; about 2,000 (36%) were called active. Roughly 18% stayed inconclusive and do not appear here. Cut-off read from the data, not from the text of the source: active = normalized growth mostly below about 0.91 (no sharp cut-off); inconclusive = no clear call, values can overlap the other calls; inactive = mostly above about 0.92. Some of the results follow.
Test: chemical genetic growth profiling, strain panel (AID 1159580);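 note: tested at 20 µM; growth read once vehicle control cultures reached saturation at 30 °C; 1 = growth at the plate median or of vehicle wells; lower values mean less growth of the strain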
Conditions: growth OD
[1] = S. cerevisiae deletion strains, locus YAL013W, strain DEP1, active compounds read low
[2] = S. cerevisiae deletion strains, locus YBR229C, strain ROT2, active compounds read low
[3] = S. cerevisiae deletion strains, locus YDL101C, strain DUN1, active compounds read low
[4] = S. cerevisiae deletion strains, locus YDR150W, strain NUM1, active compounds read low
[5] = S. cerevisiae deletion strains, locus YEL061C, strain CIN8, active compounds read low
[6] = S. cerevisiae deletion strains, locus YGR078C, strain PAC10, active compounds read low
[7] = S. cerevisiae deletion strains, locus YHR030C, strain SLT2, active compounds read low
[8] = S. cerevisiae deletion strains, locus YHR087W, strain rtc3, active compounds read low
[9] = S. cerevisiae deletion strains, locus YJL187C, strain SWE1, active compounds read low
[10] = S. cerevisiae deletion strains, locus YJR043C, strain POL32, active compounds read low
[11] = S. cerevisiae deletion strains, locus YJR075W, strain HOC1, active compounds read low
[12] = S. cerevisiae deletion strains, locus YLR039C, strain RIC1, active compounds read low
[13] = S. cerevisiae deletion strains, locus YLR058C, strain SHM2 (second series), active compounds read low
[14] = S. cerevisiae deletion strains, locus YLR085C, strain ARP6, active compounds read low
[15] = S. cerevisiae deletion strains, locus YLR262C, strain YPT6, active compounds read low
[16] = S. cerevisiae deletion strains, locus YML094W, strain GIM5, active compounds read low
[17] = S. cerevisiae deletion strains, locus YMR219W, strain ESC1, active compounds read low
[18] = S. cerevisiae deletion strains, locus YNL153C, strain GIM3, active compounds read low
[19] = S. cerevisiae deletion strains, locus YNL298W, strain CLA4 (second series), active compounds read low
[20] = S. cerevisiae deletion strains, locus YNL322C, strain KRE1, active compounds read low
[21] = S. cerevisiae deletion strains, locus YNR030W, strain Alg12, active compounds read low
[22] = S. cerevisiae deletion strains, locus YPL055C, strain LGE1, active compounds read low
[23] = S. cerevisiae deletion strains, locus YPL241C, strain CIN2, active compounds read low
[24] = S. cerevisiae deletion strains, locus YPR135W, strain CTF4, active compounds read low

Measured: normalized growth

CCOC(=O)c1sc(-c2ccc(C)cc2)nc1O
active: [1] 0.182 | [2] 0.136 | [3] 0.267 | S. cerevisiae deletion strains, locus YDL134C, strain PPH21, active compounds read low 0.716 | [4] 0.195 | [5] 0.583 | [6] 0.122 | [7] 0.0748 | [8] 0.135 | [9] 0.107 | [10] 0.337 | [11] 0.174 | S. cerevisiae deletion strains, locus YKL190W, strain CNB1, active compounds read low 0.46 | [12] 0.409 | [13] 0.129 | [14] 0.228 | [15] 0.464 | [16] 0.345 | [17] 0.218 | [18] 0.301 | [19] 0.118 | [20] 0.313 | [21] 0.438 | [22] 0.659 | [23] 0.463 | [24] 0.368 | S. cerevisiae strains, strain wild type, active compounds read low 0.518

O=C1CC(CSc2ccc(Cl)cc2)=NN1
inactive: [1] 0.957 | S. cerevisiae deletion strains, locus YCL061C, strain MRC1, active compounds read low 0.95 | [3] 1.02 | [4] 0.968 | [6] 0.963 | [7] 0.752 | [10] 0.982 | [11] 0.936 | [12] 1.02 | [13] 0.949 | [15] 0.987 | S. cerevisiae deletion strains, locus YMR263W, strain SAP30, active compounds read low 0.978 | [18] 0.965 | [22] 0.89
active: [2] 0.911 | [5] 0.832 | [8] 0.837 | [9] 0.908 | [14] 0.659 | [16] 0.857 | [17] 0.918 | [19] 0.789 | [20] 0.938 | [21] 0.844 | [23] 0.83 | [24] 0.639
